Data on nine molecules can be found in PubChem BioAssay.

Assay [1] is described as follows: reducers of endogenous Her2 protein level, primary screen, SKBR3 breast tumor cells, AlphaScreen, ATP viability (AID 461;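 active means Her2 level under about 52% in both replicate screens, with viability over 70% of control, limit read from the data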;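 on Her2 level: lower value means less Her2 protein in the cells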;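 on viability: percent of carrier control wells set as 100% viability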). The settings on record: 18-24 h, measured here: SKBR3 viability, ATP luminescence, at 10 µM. (In general: Alpha assays give light when donor and acceptor beads are brought close together.)
The target of assay [2] is Receptor tyrosine-protein kinase erbB-2 (Homo sapiens) (UniProt P04626). The description is as above. The settings on record: 18-24 h, at 10 µM, stronger effect = lower value.
The nature of assay [3]: SK-BR-3 cell growth inhibitors, pilot screen, 24 h, human (AID 572;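 active means viability at or below 10% of carrier control in both of two separate runs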;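 further: compound exposure lasted between 18 and 24 h rather than exactly 24 h; 100% = carrier-treated control wells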). The settings on record: SK-BR-3 viability, CellTiter-Glo luminescence, at 10 µM, stronger effect = lower value. In general terms: In ATP-based viability assays light output follows the ATP content of the culture.
The nature of assay [4]: HUVEC growth inhibition – cell-based, human, primary screen (AID 575;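 active means viability at or below 30% in both replicate assays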;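 further: 100% = median of untreated cell wells with 0.1% DMSO on each plate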). The settings on record: HUVEC proliferation, CellTiter-Glo luminescence, 72 h; at 10 µM; stronger effect = lower value.
Assay [5] is described as follows: growth inhibitors of H69AR lung tumor, primary screen, human, duplicate replicates (AID 580;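 active means viability at or under a set limit in both replicates, limit being median viability minus 3 SD, cut at about 48% in these data, passing the limit was not always enough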;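 further: 100% = mean luminescence of untreated wells and 0% = no signal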). The settings on record: H69AR lung tumor cells viability, ATP luminescence, 72 h; at 10 µM; stronger effect = lower value.
Assay [6] in a line: reversal of MRP1-mediated doxorubicin resistance, pilot screen, H69AR cells, doxorubicin co-treatment (AID 601). The settings on record: CellTiter-Glo, 72 h, at 10 µM; for differential viability (reversal): stronger effect = higher value.
Assay [7] in a line: 384-well plate pilot, post-Golgi transport modulator project, inhibition of yeast transport mutant growth (AID 636; in the data active means inhibition above about 31%). The settings on record: absorbance 615 nm, about 18 h, stronger effect = higher value.
Assay [8] in a line: growth suppression of yeast trafficking mutant, preliminary HTS, modulators of trafficking downstream of Golgi apparatus project, 1536-format plate, OD 615 nm (AID 637; in the data active means inhibition above about 30%). The settings on record: yeast transport mutant growth, absorbance 615 nm, 18 h; stronger effect = higher value.
Assay [9] can be described thus: OD615 S. cerevisiae growth inhibition, permissive medium, pilot counter-assay, permissive growth control for S. cerevisiae lifespan shortening project (AID 705;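 active means growth inhibition above 25% in both replicates, a cutoff set 3 SD above the mean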). The settings on record: OD615, 24 h, at 10 µM, stronger effect = higher value.
Assay [10] is described as follows: Restrictive medium S. cerevisiae growth inhibition, OD615, pilot screen of yeast lifespan reduction project, restrictive growth control (AID 706;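 active means growth inhibition above a set limit, 3 SD over mean compound inhibition, in both replicates, cut at about 43% in these data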;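 further: modified DeaD lifespan yeast strain shifted to restrictive glucose medium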). The settings on record: OD615, 48 h, at 10 µM, stronger effect = higher value.
The nature of assay [11]: viability gain of MRP-1-high H69AR cells under doxorubicin, pilot screen, MRP-1 activator project, CellTiter-Glo, duplicate (AID 807;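 active means viability increase at or above a cutoff of the median across tested compounds plus 3 SD, cut at about 8.5% in these data, passing the limit was not always enough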;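 further: compound pretreatment 18-22 h then 72 h combined with doxorubicin; 0% = doxorubicin alone and 100% = vehicle without doxorubicin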). The settings on record: H69AR viability with doxorubicin, CellTiter-Glo luminescence; at 10 µM; stronger effect = higher value.
Assay [12] can be described thus: growth suppression of beta-catenin knockout HCT116, pilot screen, human colon tumor cells (AID 823;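 active means cell viability at or below a set limit in both duplicate runs, the limit being the all-compound median minus 4 SD, cut at about 23% in these data, passing the limit was not always enough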;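 further: 0% = wells killed by 20 µM Hyamine and 100% = untreated DMSO cell wells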). The settings on record: CellTiter-Glo, 60 h, at 10 µM, stronger effect = lower value.
A short description of assay [13]: growth suppression of PTEN-deleted HCT116, pilot screen, cell-based, HCT116 clonal line, CellTiter-Glo (AID 824;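 active means viability at or below 27.92% in each of two runs, the all-compound median minus 4 SD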;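 further: 0% = 20 µM Hyamine control and 100% = vehicle cell control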). The settings on record: 60 h, at 10 µM, stronger effect = lower value.
The nature of assay [14]: inhibitors of the yeast RAM network, pilot screen, dse1pr::URA3 reporter, 5-FOA selection (AID 869;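 active means inhibition over a set limit, the all-compound mean plus 3 SD, in both replicate runs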;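 further: 0% = DMSO wells with no growth and 100% = 10 µM 1-NA-PP1 with full growth; RAM network block rescues cells from 5-FOA so hits raise OD615 growth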). The settings on record: S. cerevisiae dse1pr::URA3 5-FOA growth, OD615, 2 d; at 10 µM; stronger effect = higher value; strain carries analog-sensitive mutant Cbk1 kinase.
Assay [15] is described as follows: RAM signaling pathway blockade in yeast – S. cerevisiae, Pdr1DBD-CYC8 efflux-inhibited sensitized strain, primary screen (AID 1298;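 active means RAM network inhibition above 8.4% in each of two replicates, 3 SD over the compound average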;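 further: 0% = DMSO untreated cells without growth and 100% = 10 µM 1-NA-PP1 full growth; higher means more yeast growth rescued from 5-FOA killing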). The settings on record: S. cerevisiae cbk1-as DSE1-URA3 strain, 5-FOA growth OD615, 2 d; at 50 µM; stronger effect = higher value.
Where [16] appears, read: H69AR cells + 2 uM doxorubicin, measured here: viability with 2 uM doxorubicin, stronger effect = lower value.
[17] abbreviates: H69AR cells, compound alone cytotoxicity.

Records with an inconclusive call do not appear. Activity calls are given as the source filed them.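 How the source made its calls, unless noted: active means viability loss from added drug above about 55%, and viability with drug at most 40%, in both replicates (limit read from the data, passing the limit was not always enough); inconclusive means both conditions met in only one replicate; inactive means neither replicate meets both conditions.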

One may read the viability as a read-out of living cells in per cent, often relative to untreated cells. The term inhibition denotes the drop in the measured response relative to a control, in per cent.

Chain of Receptor tyrosine-protein kinase erbB-2 (Homo sapiens) (P04626 whole entry, looked up): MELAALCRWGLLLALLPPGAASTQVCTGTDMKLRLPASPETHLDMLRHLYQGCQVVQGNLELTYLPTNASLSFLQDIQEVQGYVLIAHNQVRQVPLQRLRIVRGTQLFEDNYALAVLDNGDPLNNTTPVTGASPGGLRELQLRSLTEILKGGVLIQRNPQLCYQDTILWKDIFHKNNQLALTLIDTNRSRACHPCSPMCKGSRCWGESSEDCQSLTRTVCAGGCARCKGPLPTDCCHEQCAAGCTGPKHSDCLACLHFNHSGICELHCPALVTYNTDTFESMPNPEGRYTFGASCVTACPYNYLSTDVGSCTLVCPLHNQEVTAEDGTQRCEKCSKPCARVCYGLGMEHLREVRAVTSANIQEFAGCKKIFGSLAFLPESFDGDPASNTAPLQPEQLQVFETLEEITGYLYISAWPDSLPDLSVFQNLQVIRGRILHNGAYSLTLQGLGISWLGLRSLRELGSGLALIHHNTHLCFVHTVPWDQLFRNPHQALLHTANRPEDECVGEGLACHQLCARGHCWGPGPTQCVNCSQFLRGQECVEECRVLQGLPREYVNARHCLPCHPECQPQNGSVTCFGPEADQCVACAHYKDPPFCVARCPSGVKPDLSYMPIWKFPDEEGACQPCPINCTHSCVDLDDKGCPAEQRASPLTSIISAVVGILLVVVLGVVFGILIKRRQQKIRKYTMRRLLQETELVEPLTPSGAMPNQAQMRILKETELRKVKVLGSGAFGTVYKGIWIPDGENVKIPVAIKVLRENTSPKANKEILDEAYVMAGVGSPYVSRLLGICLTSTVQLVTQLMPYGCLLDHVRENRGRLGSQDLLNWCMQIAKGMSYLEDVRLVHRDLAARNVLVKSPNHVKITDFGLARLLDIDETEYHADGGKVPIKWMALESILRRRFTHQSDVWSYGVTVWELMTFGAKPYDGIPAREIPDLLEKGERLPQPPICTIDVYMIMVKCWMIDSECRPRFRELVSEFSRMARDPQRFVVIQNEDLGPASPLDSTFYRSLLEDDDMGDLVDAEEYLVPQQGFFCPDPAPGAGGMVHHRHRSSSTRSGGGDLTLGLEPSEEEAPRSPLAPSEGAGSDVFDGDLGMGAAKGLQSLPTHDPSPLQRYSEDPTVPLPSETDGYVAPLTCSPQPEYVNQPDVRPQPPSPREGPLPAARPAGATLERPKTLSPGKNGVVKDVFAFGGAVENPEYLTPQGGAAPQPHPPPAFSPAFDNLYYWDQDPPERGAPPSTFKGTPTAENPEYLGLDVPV

Take `CC12CN3CC(C)(CN(C1)C3c1ccc(Cl)cc1Cl)C2=O` (stereo not drawn): the viability is 97% in [1]; 97% (inactive) in [3]; 101% (inactive) in assay [4]; 80.9% (inactive) in [5]; 88.2% in assay [6] (setting [16]); 80.9% in [6] (setting [17]). For the same molecule, the viability is 93.4% (inactive) in [12] and 95.3% (inactive) in [13]. Besides, the Her2 level in assay [2] was 102% (inactive). The differential viability (reversal) in assay [6] (H69AR cells + 2 uM doxorubicin) is -7.23% (inactive). The inhibition in [7] was -2.67% (inactive); in assay [8] it was -3% (inactive); in assay [14], 1.56% (inactive). In addition, the growth inhibition in [9] is -17.2% (inactive); in [10] it was -1.12% (inactive). Further, the viability increase in assay [11] is -2.71% (inactive). Also, the RAM network inhibition in assay [15] was -0.11% (inactive).

Regarding `O=C1CN(c2nc3ccccc3n3cnnc23)CC(=O)N1CCc1ccccc1`, the viability was 91.5% in assay [1]; 91.5% (inactive) in assay [3]; 104% (inactive) in assay [4]; 102% (inactive) in [5]; 90.2% in assay [6] (setting [16]); 102% in assay [6] (setting [17]). In addition, the viability was 102% (inactive) in assay [12] and 95.9% (inactive) in assay [13]. Besides, in [2], the Her2 level was 100% (inactive). Further, the differential viability (reversal) in assay [6] (H69AR cells + 2 uM doxorubicin) is 12% (inactive). Besides, the inhibition in [7] is -0.38% (inactive); in assay [8], -1.17% (inactive); in assay [14] it was 3.38% (inactive). Moreover, the growth inhibition in assay [9] is -6.92% (inactive); in [10], -3.06% (inactive). For the same molecule, the viability increase in assay [11] is 0.25% (inactive). Besides, the RAM network inhibition in assay [15] was 5.88% (inactive).

With `CCCCSc1nc2c(cnn2-c2ccc(F)cc2)c(=O)[nH]1`, the viability is 93.5% in assay [1]; 93.5% (inactive) in assay [3]; 96.2% (inactive) in assay [4]; 74% (inactive) in [5]; 84.9% in assay [6] (setting [16]); 74% in assay [6] (setting [17]). Besides, the viability was 104% (inactive) in assay [12] and 93.7% (inactive) in [13]. The Her2 level in assay [2] is 92% (inactive). In addition, the differential viability (reversal) in [6] (H69AR cells + 2 uM doxorubicin) is -10.8% (inactive). For the same molecule, the inhibition is -0.93% (inactive) in assay [7], 0.5% (inactive) in [8] and 1.85% (inactive) in assay [14]. The growth inhibition in [9] is -7.35% (inactive); in [10] it was -3.62% (inactive). In addition, the viability increase in assay [11] was -2.12% (inactive). Further, the RAM network inhibition in assay [15] was 6.19% (inactive).

Take `COc1ccc(-n2c(=O)c3c4c(sc3n3cnnc23)CC(C)CC4)cc1` (stereo not drawn): the viability was 95.5% in [1]; 95.5% (inactive) in assay [3]; 67.8% (inactive) in [4]; 72.2% (inactive) in assay [5]; 51% in assay [6] (setting [16]); 72.2% in assay [6] (setting [17]). Also, the viability in assay [12] is 87.8% (inactive); in [13] it was 92.2% (inactive). In addition, the Her2 level in assay [2] is 88.5% (inactive). Further, the differential viability (reversal) in [6] (H69AR cells + 2 uM doxorubicin) is 21.2% (inactive). In addition, the inhibition was -8.11% (inactive) in [7], 0.98% (inactive) in assay [8] and -0.585% (inactive) in assay [14]. In addition, the growth inhibition was -10.9% (inactive) in assay [9] and 9.5% (inactive) in assay [10]. Also, the viability increase in [11] was -5.52% (inactive). Besides, the RAM network inhibition in assay [15] is 2.05% (inactive).

`COc1cc(C(=O)N2c3ccccc3CC2C)cc(OC)c1OC` (stereo not drawn): the viability in [1] is 102%; in [3] it was 102% (inactive); in assay [4], 88.8% (inactive); in assay [5], 81.8% (inactive); in assay [6] (setting [16]), 91.3%; in assay [6] (setting [17]), 81.8%. Further, the values for the viability in assay [12] and in assay [13] were 87.4% (inactive) and 83.8% (inactive), respectively. Besides, in assay [2], the Her2 level is 81.5% (inactive). Also, the differential viability (reversal) in assay [6] (H69AR cells + 2 uM doxorubicin) is -9.55% (inactive). In addition, the inhibition in [7] was -4.59% (inactive); in assay [8] it was -3.33% (inactive); in [14], 0.67% (inactive). Moreover, the growth inhibition is -3.11% (inactive) in assay [9] and -16.6% (inactive) in assay [10]. Moreover, the viability increase in assay [11] was -4.64% (inactive). Also, the RAM network inhibition in [15] was 6.34% (inactive).

In the case of `CCC(C)NC(=O)c1cn(CC)c2ccc(S(=O)(=O)N(C)C)cc2c1=O` (stereo not drawn), the viability in [1] was 87%; in [3], 87% (inactive); in assay [4], 85.7% (inactive); in assay [5] it was 78.9% (inactive); in assay [6] (setting [16]), 90.6%; in assay [6] (setting [17]) it was 78.9%. The viability in assay [12] is 92.4% (inactive); in assay [13] it was 93.4% (inactive). In addition, the Her2 level in [2] was 84% (inactive). Besides, the differential viability (reversal) in assay [6] (H69AR cells + 2 uM doxorubicin) was -11.6% (inactive). Besides, the inhibition in [7] is -4.53% (inactive); in assay [8] it was -2.33% (inactive); in [14], -0.32% (inactive). For the same molecule, the growth inhibition in [9] is 2.96% (inactive); in [10], 14.4% (inactive). Also, in assay [11], the viability increase was -2.73% (inactive). The RAM network inhibition in assay [15] was 1.7% (inactive).

Regarding `O=C(O)c1ccc(-c2ccc(O)c(F)c2)cc1`, the viability in [1] was 94%; in [3], 94% (inactive); in assay [4] it was 92.8% (inactive); in assay [5], 82.9% (inactive); in assay [6] (setting [16]), 88.6%; in [6] (setting [17]), 82.9%. The viability in assay [12] is 99.3% (inactive); in [13], 97.4% (inactive). Moreover, in [2], the Her2 level is 167% (inactive). In addition, the differential viability (reversal) in [6] (H69AR cells + 2 uM doxorubicin) was -5.75% (inactive). Moreover, the inhibition is -0.4% (inactive) in assay [7], 1.5% (inactive) in assay [8] and -0.17% (inactive) in [14]. Further, the growth inhibition in [9] was -8.37% (inactive); in assay [10], 12.1% (inactive). Further, the viability increase in assay [11] is -2.66% (inactive). For the same molecule, the RAM network inhibition in [15] is -2.4% (inactive).

For `Fc1ccc(-c2nnc3ccc(N4CCCC4)nn23)cc1`, the viability is 80% in assay [1]; 80% (inactive) in assay [3]; 64.2% (inactive) in [4]; 94.5% (inactive) in assay [5]; 77.7% in assay [6] (setting [16]); 94.5% in assay [6] (setting [17]). In addition, the viability in assay [12] was 102% (inactive); in assay [13] it was 86.3% (inactive). For the same molecule, the Her2 level in assay [2] is 90.5% (inactive). In addition, in assay [6] (H69AR cells + 2 uM doxorubicin), the differential viability (reversal) was 16.8% (inactive). For the same molecule, the inhibition in assay [7] is -0.27% (inactive); in assay [8] it was 8.52% (inactive); in assay [14], 0.685% (inactive). The growth inhibition in [9] was 11.7% (inactive); in [10], 32.5% (inactive). The viability increase in [11] is -5.62% (inactive). In [15], the RAM network inhibition was 5.61% (inactive).

On to `CCN1CCN(C(=O)Cn2ncc3ccsc3c2=O)CC1`, for which the viability in assay [1] is 101%; in assay [3], 101% (inactive); in assay [4] it was 89.8% (inactive); in [5], 97% (inactive); in assay [6] (setting [16]), 93%; in assay [6] (setting [17]) it was 97%. Besides, the figures for the viability in assay [12] and in assay [13] were 105% (inactive) and 101% (inactive), respectively. Besides, in assay [2], the Her2 level was 110% (inactive). Moreover, the differential viability (reversal) in [6] (H69AR cells + 2 uM doxorubicin) was 4.04% (inactive). Further, the inhibition in assay [7] is -3.73% (inactive); in [8] it was 0.5% (inactive); in [14] it was 1.72% (inactive). The results for the growth inhibition in assay [9] and in assay [10] were -0.535% (inactive) and 2.34% (inactive), respectively. In [11], the viability increase was 1.63% (inactive). Also, the RAM network inhibition in [15] is 0.51% (inactive).
